DAX1 inh-1 = NR0B1 (DAX1) inhibition; HEK293 Gal4-DAX1 luciferase reporter, luminescence; inhibition, % at 6.75 µM; 0.99% of 340,000 active; AID 504766;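 active means inhibition above the mean over all tested compounds plus 3 SD, cut at about 4.2% in these data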;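 further: 0% = DAX1-transfected cells with DMSO and 100% = empty-vector control cells with DMSO; inhibition shows as a rise in luminescence from relieved DAX1 repression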
Target sequence (P51843 207-470 limits assumed): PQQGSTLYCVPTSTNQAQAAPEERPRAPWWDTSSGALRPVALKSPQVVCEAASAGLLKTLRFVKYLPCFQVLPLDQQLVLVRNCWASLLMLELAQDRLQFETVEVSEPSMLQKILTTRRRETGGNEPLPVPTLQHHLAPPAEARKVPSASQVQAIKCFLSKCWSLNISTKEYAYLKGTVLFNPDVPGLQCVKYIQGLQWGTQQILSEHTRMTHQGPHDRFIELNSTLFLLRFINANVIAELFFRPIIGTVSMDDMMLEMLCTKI
hgDAF-12 ag = hgDAF-12 agonism, primary luciferase screen; 1.8% of 370,000 active; activation, % at 6.8 µM; AID 687014; HEK293 GAL4-hgDAF12 UAS-luciferase reporter, agonist luminescence; normalized to butyrate control;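 active means activation above a cutoff set at the mean of all screened compounds plus 3 SD, cut at about 10% in these data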;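 further: 0% = DMSO wells and 100% = sodium butyrate wells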
hcDAF12 agonist = activators of H. contortus DAF-12 nuclear receptor. AID 652067. activation, % at 6.8 µM. HEK293 hcDAF-12 lit1-tk-luc reporter, luminescence; 0% DMSO, 100% Δ7-dafachronic acid. 1.4% of 370,000 active;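 active means activation above the mean of all tested compounds plus 3 SD, cut at about 5.5% in these data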;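 further: 100% = response to 3 µM Δ7-dafachronic acid high control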
ssDAF12 agonist = S. stercoralis DAF-12 activation, primary screen; activation, % at 6.8 µM; 1% of 370,000 active; HEK293 ssDAF-12/GRIP1 lit1-tk-luc reporter, luminescence; % of 3 µM dafachronic acid response;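 active means activation above the mean over all tested compounds plus 3 SD, cut at about 0.9% in these data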;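 further: 0% = DMSO-only wells and 100% = 3 µM delta7-dafachronic acid wells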
DAX1 inh-2 = DAX1 (NR0B1) inhibition, primary screen. inhibition, % at 6.8 µM. HEK293T StAR-luciferase reporter, SF-1/DAX-1 repression relief. AID 652010. 1.1% of 370,000 active;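 active means inhibition above the mean over all tested compounds plus 3 SD, cut at about 3.6% in these data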;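 further: 0% = DAX-1 cells with DMSO and 100% = cells lacking DAX-1 with DMSO; higher inhibition means more luminescence from relief of DAX-1 repression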
LXR ag = LXR-beta agonism as hcDAF-12 counter-screen; HEK293 Gal4-LXR tk-luc reporter, luminescence, 24 h; normalized: DMSO 0%, positive control 100%; activation, % at 6.8 µM; 3,400 tested, under 10 active; shares compounds with hcDAF12 agonist; AID 743027;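 active means mean percent activation of the reporter above a cutoff set as the average over tested compounds plus their standard deviation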
hcDAF12 ag = confirmation of H. contortus DAF-12 agonists. shares compounds with hcDAF12 agonist. HEK293 hcDAF-12 lit1-tk-luc reporter, luminescence; % of Δ7-dafachronic acid response. activation, % at 6.8 µM. 61% of 3,400 active;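 active means mean activation across triplicate tests above the threshold derived from the earlier primary screen, cut at about 5.5% in these data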;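 further: 0% = DMSO only wells and 100% = 3 µM Δ7-dafachronic acid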
Active calls of the source: *. Most compounds without a hit are left out; they make up all but 4.1% or so of the library.

What do the screens show for `Cc1ccc(NC(=S)Nc2ccccn2)c(C)c1`?
DAX1 inh-1: 1.1; hgDAF-12 ag: 6.8; hcDAF12 agonist: 7.2*; ssDAF12 agonist: 0.8; DAX1 inh-2: 1.4; LXR ag: 0.9; hcDAF12 ag: 8.7*

Results for COC(=O)c1cc2c(s1)-c1ccc(OC)cc1CC2 ?
DAX1 inh-1: 7.7*; hgDAF-12 ag: 6.1; hcDAF12 agonist: 7.1*; ssDAF12 agonist: -0.4; DAX1 inh-2: 1.0; LXR ag: 0.3; hcDAF12 ag: 4.4

How did CC(O)/C=C/c1ccc2ccccc2n1 (stereo not given) do in these assays?
DAX1 inh-1: -1.1; hgDAF-12 ag: 3.8; hcDAF12 agonist: 2.6; ssDAF12 agonist: -0.9; DAX1 inh-2: -0.2

Results for CN(C)c1ccc(P(=O)(Nc2ccc([N+](=O)[O-])cc2)N2CCOCC2)c(NC(=O)c2cccs2)c1 (stereo not given) ?
DAX1 inh-1: 1.1; hgDAF-12 ag: 3.3; hcDAF12 agonist: 8.0*; ssDAF12 agonist: 0.5; DAX1 inh-2: -0.3; LXR ag: 0.0; hcDAF12 ag: 4.5

How did Cc1ccc(NC(=O)c2ccc3nc[nH]c3c2)nc1 do in these assays?
DAX1 inh-1: 1.2; hgDAF-12 ag: 7.3; hcDAF12 agonist: 8.9*; ssDAF12 agonist: 0.1; DAX1 inh-2: 9.6*; LXR ag: 1.1; hcDAF12 ag: 5.1

Results for COc1ccccc1CN(C)C(=O)C1CCCN(c2nc3ccccc3o2)C1 (stereo not given) ?
hgDAF-12 ag: -0.8; hcDAF12 agonist: -1.6; ssDAF12 agonist: -1.6; DAX1 inh-2: 0.0

What do the screens show for `COc1ccc(CCNC(=O)Nc2ccc3c(c2)[C@@]2(CC(=O)N(CC(C)C)C2c2ccccc2)C(=O)N3C)cc1OC` (stereo not given in full)?
hgDAF-12 ag: 5.0; hcDAF12 agonist: -0.6; ssDAF12 agonist: -1.2; DAX1 inh-2: -2.0

Results for COc1cc(Cl)ccc1OCc1cc(C(=O)NC(C)Cc2cnccn2)no1 (stereo not given) ?
DAX1 inh-1: 1.8; hgDAF-12 ag: 12.6*; hcDAF12 agonist: 8.5*; ssDAF12 agonist: 1.5*; DAX1 inh-2: 2.6; LXR ag: 0.8; hcDAF12 ag: 6.0*

Results for COc1ccc(F)cc1-c1cc(C(C)=O)c2n(c1=O)CCC2 ?
hgDAF-12 ag: 0.9; hcDAF12 agonist: -1.3; ssDAF12 agonist: -0.6; DAX1 inh-2: -0.1

Results for C[C@H](NC(=O)[C@H](Cc1ccccc1)NC(=O)c1cc2cc(Cl)ccc2n1C)C(=O)O ?
DAX1 inh-1: -0.4; hgDAF-12 ag: 0.9; hcDAF12 agonist: 6.8*; ssDAF12 agonist: 0.3; DAX1 inh-2: -0.4; LXR ag: -0.2; hcDAF12 ag: 3.5

What do the screens show for `C=CCNc1nc(-c2ccc(OC)cc2OC)cs1`?
DAX1 inh-1: 2.9; hgDAF-12 ag: 11.1*; hcDAF12 agonist: 8.1*; ssDAF12 agonist: -0.2; DAX1 inh-2: 2.7; LXR ag: 1.0; hcDAF12 ag: 8.0*

How did COc1ccccc1N1CCN(CCCCOc2c(OC)cccc2OC)CC1 do in these assays?
DAX1 inh-1: -0.3; hgDAF-12 ag: 0.0; hcDAF12 agonist: -1.3; ssDAF12 agonist: -1.2; DAX1 inh-2: -0.6

Results for OCC1CCCN(C(=S)Nc2ccc(OC(F)F)cc2)C1 (stereo not given) ?
DAX1 inh-1: 0.7; hgDAF-12 ag: 3.7; hcDAF12 agonist: 10.7*; ssDAF12 agonist: -0.5; DAX1 inh-2: 1.0; LXR ag: 0.1; hcDAF12 ag: 0.3

How did O=C(Nc1ccc2c(c1)CCC2)c1cccc(OC(F)F)c1 do in these assays?
hgDAF-12 ag: 11.2*; hcDAF12 agonist: 7.4*; ssDAF12 agonist: 1.3*; DAX1 inh-2: 2.7; LXR ag: 1.5; hcDAF12 ag: 3.7

Results for Cc1c(C(=O)/C=C/c2cccs2)oc2ccc(F)cc12 ?
DAX1 inh-1: 2.0; hgDAF-12 ag: 12.3*; hcDAF12 agonist: 8.3*; ssDAF12 agonist: 0.2; DAX1 inh-2: 0.0; LXR ag: 1.0; hcDAF12 ag: 13.9*

Results for Cc1cc(C)c(C(=O)COc2cccnc2[N+](=O)[O-])cc1C ?
DAX1 inh-1: -0.1; hgDAF-12 ag: -3.7; hcDAF12 agonist: -1.3; ssDAF12 agonist: -0.8; DAX1 inh-2: 0.3

High-throughput results: PubChem BioAssay, The Scripps Research Institute Molecular Screening Center
